From PubChem BioAssay (NCATS) come the findings set out here.

Assay [1] addresses Cellular tumor antigen p53 (Homo sapiens) (UniProt P04637). Nature of the assay: Primary qHTS for small molecule compounds that upregulate eGFP-tagged delta133p53alpha (in N-terminal) cells. (AID 2060322). Further: nearly all actives have a fitted effect of over 75% in size.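 On activation: series mostly up to about 56 µM; 0% = DMSO vehicle and 100% = reference activator.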 As to conditions: NCI-H358 eGFP-delta133p53alpha fluorescence, 24 h; activation: hits give high values. The method, boiled down: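 NCI-H358 cells pre-induced 24 h with 10 ng/ml doxycycline to express N-terminal eGFP-delta133p53alpha, then dosed 24 h at 37C without doxycycline; fixed, Hoechst-stained, GFP intensity by laser scanning cytometry, normalized to DMSO (0%) and 57.5 uM 5-azacytidine (100%).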

The nature of assay [2]: BET inhibitor-based combinations targeting novel dependencies in MECOM-rearranged (r) AML: SET-2 cell line (AID 2202231). Further: nearly all actives have a fitted effect of over 35% in size.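 On viability: plate controls were DMSO treated cells for no effect and wells without cells for full effect.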 As to conditions: SET-2 AML cells viability, CellTiter-Glo luminescence, 48 h; viability: hits give low values, concentration not given here. The method, boiled down: (§1)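 Viability of cells (500 per well) is scored by luminescent CellTiter-Glo at 48 hr post-dosing. Eleven-point titrations are normalized to DMSO and empty controls and reduced to AUC values.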

The nature of assay [3]: BET inhibitor-based combinations targeting novel dependencies in MECOM-rearranged (r) AML: OCI-AML3 cell line (AID 2202232). Further: nearly all actives have a fitted effect of over 35% in size. Particulars: Potency: OCI-AML3 viability. The method, boiled down: as §1
Assay [4] in a line: BET inhibitor-based combinations targeting novel dependencies in MECOM-rearranged (r) AML: MV-4-11 cell line (AID 2202233). Further: nearly all actives have a fitted effect of over 45% in size. An outline of the steps: (§2)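 Using pin-tool transfer, drugs were added in 11 doses to cells (500/well), incubated 48 hr, and assessed with CellTiter-Glo. Z-AUC is a mean-centring transformation applied separately to each screened line.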
The nature of assay [5]: BET inhibitor-based combinations targeting novel dependencies in MECOM-rearranged (r) AML: HNT-34 cell line (AID 2202234). Further: nearly all actives have a fitted effect of over 35% in size. An outline of the steps: as §2
Assay [6] in a line: BET inhibitor-based combinations targeting novel dependencies in MECOM-rearranged (r) AML: UCSD-AML1 cell line (AID 2202235). Further: nearly all actives have a fitted effect of over 40% in size. An outline of the steps: as §2
Assay [7] in a line: BET inhibitor-based combinations targeting novel dependencies in MECOM-rearranged (r) AML: AML-191 cell line (AID 2202236; further: nearly all actives have a fitted effect of over 35% in size). The method, boiled down: as §1
Assay [8] in a line: BET inhibitor-based combinations targeting novel dependencies in MECOM-rearranged (r) AML: AML-194 cell line (AID 2202237; further: nearly all actives have a fitted effect of over 40% in size). An outline of the steps: as §1

Records with an inconclusive call do not appear. Unmarked numbers belong to inactive results. The source made the active and inactive calls. The call rests on the fitted dose curve; in most records, active means well fitted curve in the direction sought with a large enough effect; inconclusive means small, poorly fitted or top-dose-only effect, or another doubt; inactive means no such curve, though single readings can be large; an effect the other way counts as inactive or inconclusive.
Potency means the concentration at half of the fitted maximal effect.

Sequence of Cellular tumor antigen p53 (Homo sapiens) (P04637 whole entry, looked up): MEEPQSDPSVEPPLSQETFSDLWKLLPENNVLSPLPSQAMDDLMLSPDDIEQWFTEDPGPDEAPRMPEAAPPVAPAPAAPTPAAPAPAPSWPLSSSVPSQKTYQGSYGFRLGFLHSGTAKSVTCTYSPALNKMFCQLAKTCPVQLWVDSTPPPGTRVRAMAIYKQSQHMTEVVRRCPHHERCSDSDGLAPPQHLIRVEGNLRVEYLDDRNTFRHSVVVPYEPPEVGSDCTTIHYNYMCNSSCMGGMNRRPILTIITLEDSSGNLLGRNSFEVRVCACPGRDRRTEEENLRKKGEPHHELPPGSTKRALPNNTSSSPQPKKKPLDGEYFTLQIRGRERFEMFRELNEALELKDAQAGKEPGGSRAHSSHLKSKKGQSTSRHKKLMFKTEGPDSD

As to `Nc1cc(C(Cl)=C(Cl)Cl)c(S(N)(=O)=O)cc1S(N)(=O)=O`, the activation in assay [1] was 44.6%. In assay [2], the viability is 111%. Besides, the Potency result in assay [3], in assay [4], in assay [5], in assay [6], in assay [7] and in assay [8] was “inactive” throughout.
For the compound `CC(C)C[C@H](NC(=O)CNC(=O)c1cc(Cl)ccc1Cl)B1OC(=O)CC(CC(=O)O)(C(=O)O)O1` (stereo partly drawn), the Potency in assay [1] was 9680 nM (active); in assay [2] it was 118 nM (active); in assay [3], 132 nM (active); in assay [4], 132 nM (active); in assay [5] it was 132 nM (active); in assay [6] it was 166 nM (active). Also, the Potency in assay [7] was 166 nM (active); in assay [8], 186 nM (active).
Consider `Cc1cn([C@@H]2C[C@@H](O)[C@H](CO)O2)c(=O)[nH]c1=O`, for which, in assay [1], the activation is -12.7%. Further, the viability in assay [2] was 103%. Also, the Potency entry in assay [3], in assay [4], in assay [5], in assay [6], in assay [7] and in assay [8] was “inactive” each time.
As to `CC(Oc1ccc(O)cc1)(P(=O)(O)O)P(=O)(O)O`, the activation in assay [1] was -17.7%. For the same compound, in assay [2], the viability was 109%. Moreover, the Potency result in assay [3], in assay [4], in assay [5], in assay [6], in assay [7] and in assay [8] was “inactive” each time.
As for `COc1ccc2cccc(CCNC(C)=O)c2c1`, the activation in assay [1] is 3.03%. The viability in assay [2] is 116%. Besides, the Potency entry in assay [3], in assay [4], in assay [5], in assay [6], in assay [7] and in assay [8] was “inactive” each time.
`Cc1ccc2c(=O)c3cccc(CC(=O)O)c3oc2c1C`: the activation in assay [1] is 16.3%. Further, the viability in assay [2] is 108%. The Potency entry in assay [3], in assay [4], in assay [5], in assay [6], in assay [7] and in assay [8] was “inactive” throughout.
